Source: PubChem BioAssay AID1159580 (chemical genetic matrix, 2015)
About 2,000 (36%) of roughly 5,500 compounds were called active. Roughly 18% stayed inconclusive and do not appear here. Cut-off read from the data, not from the text of the source: active = normalized growth mostly below about 0.91 (no sharp cut-off); inconclusive = no clear call, values can overlap the other calls; inactive = mostly above about 0.92. The list shows a part of the results.

Test: chemical genetic growth profiling, strain panel (AID 1159580);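 note: tested at 20 µM; growth read once vehicle control cultures reached saturation at 30 °C; 1 = growth at the plate median or of vehicle wells; lower values mean less growth of the strain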
Settings: growth OD

Measured: normalized growth

COc1cc(OC)c2c3c1C(=O)c1c(OC)cc(C)c4c(OC)cc(c-3c14)C(C)(C)C2=O
inactive: S. cerevisiae deletion strains, locus YAL013W, strain DEP1, active compounds read low 1.02 | S. cerevisiae deletion strains, locus YBR021W, strain FUR4, active compounds read low 0.993 | S. cerevisiae deletion strains, locus YBR229C, strain ROT2, active compounds read low 1.02 | S. cerevisiae deletion strains, locus YCL029C, strain bik1, active compounds read low 0.993 | S. cerevisiae deletion strains, locus YDL035C, strain GPR1, active compounds read low 0.99 | S. cerevisiae deletion strains, locus YDL074C, strain BRE1, active compounds read low 0.991 | S. cerevisiae deletion strains, locus YDL101C, strain DUN1, active compounds read low 1.01 | S. cerevisiae deletion strains, locus YDL134C, strain PPH21, active compounds read low 1 | S. cerevisiae deletion strains, locus YDL185W, strain tfp1, active compounds read low 0.991 | S. cerevisiae deletion strains, locus YDL192W, strain arf1, active compounds read low 0.988 | S. cerevisiae deletion strains, locus YDR101C, strain arx1, active compounds read low 0.971 | S. cerevisiae deletion strains, locus YDR150W, strain NUM1, active compounds read low 1.01 | S. cerevisiae deletion strains, locus YDR162C, strain NBP2, active compounds read low 1.03 | S. cerevisiae deletion strains, locus YDR318W, strain mcm21, active compounds read low 0.98 | S. cerevisiae deletion strains, locus YDR388W, active compounds read low 0.989 | S. cerevisiae deletion strains, locus YDR502C, strain sam2, active compounds read low 0.981 | S. cerevisiae deletion strains, locus YEL061C, strain CIN8, active compounds read low 1.01 | S. cerevisiae deletion strains, locus YER110C, active compounds read low 0.988 | S. cerevisiae deletion strains, locus YER155C, strain BEM2, active compounds read low 1.01 | S. cerevisiae deletion strains, locus YER167W, strain BCK2, active compounds read low 0.987 | S. cerevisiae deletion strains, locus YGL078C, strain dbp3, active compounds read low 1 | S. cerevisiae deletion strains, locus YGL086W, strain mad1, active compounds read low 0.968 | S. cerevisiae deletion strains, locus YGL248W, strain PDE1, active compounds read low 1.01 | S. cerevisiae deletion strains, locus YGR078C, strain PAC10, active compounds read low 1.01 | S. cerevisiae deletion strains, locus YGR135W, strain pre9, active compounds read low 0.983 | S. cerevisiae deletion strains, locus YGR229C, strain SMI1, active compounds read low 0.997 | S. cerevisiae deletion strains, locus YGR252W, strain gcn5, active compounds read low 0.896 | S. cerevisiae deletion strains, locus YHR030C, strain SLT2, active compounds read low 1.01 | S. cerevisiae deletion strains, locus YHR079C, strain IRE1 (second series), active compounds read low 0.977 | S. cerevisiae deletion strains, locus YHR094C, strain hxt1, active compounds read low 0.985 | S. cerevisiae deletion strains, locus YHR129C, strain ARP1, active compounds read low 1.01 | S. cerevisiae deletion strains, locus YHR200W, strain rpn10, active compounds read low 0.989 | S. cerevisiae deletion strains, locus YIL066C, strain RNR3, active compounds read low 0.999 | S. cerevisiae deletion strains, locus YIL073C, strain SPO22, active compounds read low 0.924 | S. cerevisiae deletion strains, locus YIL125W, strain kgd1, active compounds read low 0.994 | S. cerevisiae deletion strains, locus YIR030C, strain dcg1, active compounds read low 0.979 | S. cerevisiae deletion strains, locus YJL095W, strain BCK1, active compounds read low 1.01 | S. cerevisiae deletion strains, locus YJL134W, strain LCB3, active compounds read low 1 | S. cerevisiae deletion strains, locus YJL168C, strain set2, active compounds read low 0.987 | S. cerevisiae deletion strains, locus YJL187C, strain SWE1 (second series), active compounds read low 1.01 | S. cerevisiae deletion strains, locus YJR043C, strain POL32, active compounds read low 0.993 | S. cerevisiae deletion strains, locus YJR075W, strain HOC1, active compounds read low 0.988 | S. cerevisiae deletion strains, locus YKL009W, strain mrt4, active compounds read low 0.979 | S. cerevisiae deletion strains, locus YKL068W, active compounds read low 0.992 | S. cerevisiae deletion strains, locus YKL085W, strain MDH1 (second series), active compounds read low 0.99 | S. cerevisiae deletion strains, locus YKL085W, strain MDH1, active compounds read low 0.99 | S. cerevisiae deletion strains, locus YKL190W, strain CNB1, active compounds read low 1 | S. cerevisiae deletion strains, locus YKR001C, strain vps1, active compounds read low 0.973 | S. cerevisiae deletion strains, locus YLR039C, strain RIC1, active compounds read low 1.01 | S. cerevisiae deletion strains, locus YLR058C, strain SHM2, active compounds read low 1.01 | S. cerevisiae deletion strains, locus YLR102C, strain apc9, active compounds read low 0.981 | S. cerevisiae deletion strains, locus YLR262C, strain YPT6, active compounds read low 0.995 | S. cerevisiae deletion strains, locus YLR268W, strain sec22, active compounds read low 0.973 | S. cerevisiae deletion strains, locus YLR330W, strain CHS5, active compounds read low 1.02 | S. cerevisiae deletion strains, locus YLR342W, strain FKS1 (second series), active compounds read low 0.967 | S. cerevisiae deletion strains, locus YLR371W, strain rom2, active compounds read low 0.99 | S. cerevisiae deletion strains, locus YLR418C, strain cdc73, active compounds read low 0.947 | S. cerevisiae deletion strains, locus YML016C, strain PPZ1, active compounds read low 1.01 | S. cerevisiae deletion strains, locus YML032C, strain rad52, active compounds read low 0.973 | S. cerevisiae deletion strains, locus YML124C, strain tub3, active compounds read low 0.985 | S. cerevisiae deletion strains, locus YMR078C, strain ctf18, active compounds read low 0.99 | S. cerevisiae deletion strains, locus YMR223W, strain ubp8, active compounds read low 0.969 | S. cerevisiae deletion strains, locus YMR263W, strain SAP30, active compounds read low 1.02 | S. cerevisiae deletion strains, locus YMR307W, strain GAS1, active compounds read low 0.977 | S. cerevisiae deletion strains, locus YNL067W, strain RPL9B, active compounds read low 1.01 | S. cerevisiae deletion strains, locus YNL128W, strain TEP1, active compounds read low 1.02 | S. cerevisiae deletion strains, locus YNL153C, strain GIM3, active compounds read low 1.02 | S. cerevisiae deletion strains, locus YNL233W, strain BNI4, active compounds read low 1.01 | S. cerevisiae deletion strains, locus YNL250W, strain rad50, active compounds read low 0.989 | S. cerevisiae deletion strains, locus YNL271C, strain bni1, active compounds read low 0.994 | S. cerevisiae deletion strains, locus YNL298W, strain CLA4, active compounds read low 0.99 | S. cerevisiae deletion strains, locus YNL307C, strain MCK1, active compounds read low 0.95 | S. cerevisiae deletion strains, locus YNL322C, strain KRE1, active compounds read low 1.01 | S. cerevisiae deletion strains, locus YNR052C, strain pop2, active compounds read low 0.985 | S. cerevisiae deletion strains, locus YOL006C, strain TOP1, active compounds read low 0.991 | S. cerevisiae deletion strains, locus YOL012C, strain htz1 1.08 | S. cerevisiae deletion strains, locus YOL147C, strain pex11, active compounds read low 0.994 | S. cerevisiae deletion strains, locus YOR061W, strain CKA2, active compounds read low 1 | S. cerevisiae deletion strains, locus YOR069W, strain VPS5, active compounds read low 1 | S. cerevisiae deletion strains, locus YOR136W, strain idh2, active compounds read low 0.987 | S. cerevisiae deletion strains, locus YOR144C, strain elg1, active compounds read low 0.991 | S. cerevisiae deletion strains, locus YOR184W, strain ser1, active compounds read low 0.952 | S. cerevisiae deletion strains, locus YOR316C, strain cot1, active compounds read low 0.981 | S. cerevisiae deletion strains, locus YPL055C, strain LGE1, active compounds read low 1.01 | S. cerevisiae deletion strains, locus YPL241C, strain CIN2, active compounds read low 1.01 | S. cerevisiae deletion strains, locus YPR119W, strain clb2, active compounds read low 0.988 | S. cerevisiae deletion strains, locus YPR141C, strain kar3, active compounds read low 0.986 | S. cerevisiae deletion strains, locus YPR163C, strain tif3, active compounds read low 0.989 | S. cerevisiae deletion strains, locus YPR167C, strain met16, active compounds read low 0.981 | S. cerevisiae deletion strains, strain wtn01, active compounds read low 0.95 | S. cerevisiae strains, strain wild type, active compounds read low 1
